# Test results taken from PubChem BioAssay AID2806 (Sanford-Burnham Center for Chemical Genomics, 2010).
# Hit rate of the full screen: of about 330,000 compounds, about 660 (0.2%) were called active. For the sample, actives were picked, then their nearest neighbours and some compounds at random. Unmarked numbers belong to inactive results.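 Rule for the calls: active = inhibition of at least 40% at 10 µM in the primary screen; inactive = the rest.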
# Test system: intestinal alkaline phosphatase [Mus musculus]
# Test: inhibitors of mouse IAP, primary screen, biochemical, luminescence, uHTS (AID 2806);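 note: plate controls were DMSO with enzyme for no effect and no enzyme wells for full effect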
# Settings: purified mouse IAP, CDP-Star luminescence, 30 min; at 10 µM; active compounds read high
row,SMILES,inhibition
1,COc1cc(C2CC(=O)Oc3cc(OC)c(OC)c(OC)c32)cc(OC)c1OC (centres undefined),-2.2%
2,CN(C)N(C)C(=O)C(O)(c1ccccc1)c1ccccc1,2.1%
3,CCOc1ccc2nc(Cl)c(C3CC(c4ccccc4)=NN3C(=O)c3cccs3)cc2c1 (centres undefined),13.7%
4,Cc1cccc(NC(=O)c2cc(S(=O)(=O)N3CCC4(CC3)OCCO4)ccc2F)c1,2.1%
5,Cc1ccc(CNC(=O)C2CCCN2S(=O)(=O)c2ccc3c(c2)C(C)(C)C(=O)N3C)cc1 (centres undefined),-1%
6,CC(=O)N1CC[n+]2c(-c3ccc([N+](=O)[O-])cc3)csc21,7.9%
7,CC(=O)Nc1ccc(NC(=O)C(NS(=O)(=O)c2ccc3c(c2)OCCO3)C(C)C)cc1 (centres undefined),3.4%
8,CC[C@]1(O)C[C@@H]2CN(CCc3c([nH]c4ccccc34)[C@@](C(=O)OC)(c3cc4c(cc3OC)N(C)[C@H]3[C@@](O)(C(=O)OC)[C@H](OC(C)=O)[C@]5(CC)C=CCN6CC[C@]43[C@@H]65)C2)C1,-16.7%
9,Cc1occc1-c1nnc(SCC(=O)NC2CCCCC2)o1,-1.8%
10,COc1ccccc1C1C(C(N)=O)=C(C)Nc2nc(CCCO)nn21 (centres undefined),-1.6%
11,Oc1cc(O)c2c(c1)OC(c1ccc(O)c(O)c1)C(O)C2 (centres undefined),75.1% (active)
12,COC(C[C@@H]1O[C@@H]1C(=O)[C@@H](C)OCc1ccccc1)OC,2.7%
13,Clc1cccc(Cl)c1OCCOCCNCc1ccccc1,-0.1%
14,O=C(O)c1ccccc1OCc1ccccc1Cl,6.6%
15,O=C(c1ccc(Cl)cc1)N1N=C(c2ccccn2)CC1(O)C(F)(F)F (centres undefined),-4%
16,NS(=O)(=O)c1ccc(-c2ccc(/C=C3\SC(=O)NC3=O)o2)cc1,55.1% (active)
17,C[C@H](NC(=O)[C@@H]1Cc2ccccc2CN1C(=O)OC(C)(C)C)C(=O)NC1CCCC1,-2.7%
18,COc1cc(/C=N\Nc2nc(-c3cccs3)c(NC(C)=O)s2)ccc1O,41% (active)
19,O=C(CCCN1C(=O)/C(=C/c2ccco2)SC1=S)Nc1ccccc1,47.8% (active)
20,Cc1ccc(-c2nnn(CC(=O)N(CCO)C(C(=O)NC(C)(C)C)c3ccncc3)n2)cc1 (centres undefined),-1.3%

row,SMILES,inhibition
1,CSCCC(NC(=O)c1cc([N+](=O)[O-])cc([N+](=O)[O-])c1)c1nc2ccccc2[nH]1 (centres undefined),-2%
2,Cc1ccc(Cc2cnc(N)s2)o1,50.5% (active)
3,CCN(C[C@H]1N[C@@](CC)(C(=O)OC)[C@H]2C(=O)N(C)C(=O)[C@@H]12)C(=O)Nc1ccc(F)cc1,2.6%
4,COc1ccc(OC)c(-n2c(-c3ccn[nH]3)n[nH]c2=S)c1,-6.5%
5,COc1ccc(NC(=O)C2CCC(CNc3c(N4CCCCC4)c(=O)c3=O)CC2)c(OC)c1 (centres undefined),-14.9%
6,CC(/C=C/C1(O)C(C)CC(=O)CC1(C)C)OC1OC(CO)C(O)C(O)C1O (centres undefined),41.9% (active)
7,COc1ccc(OC)c(NC(=O)Cn2c(=O)oc3ccccc32)c1,-4.3%
8,O=C(CCSCCc1ccccn1)Nc1nccs1,-7%
9,Cc1ccc(OCc2nnc(NC(=O)OCC(C)C)s2)cc1,0.4%
10,Cc1nc(CC(=O)NNS(=O)(=O)c2ccc(F)c(Cl)c2)cs1,1.6%
11,CC(C)NC(=S)Nc1cccc2cnccc12,9.6%
12,CC1=C(C)C(=O)OC(C(C)C2CCC3C4CC=C5CC(OC6OC(COC7OC(CO)C(O)C(O)C7O)C(O)C(O)C6O)CC(O)C5(C)C4CCC23C)C1 (centres undefined),9.3%
13,N#CC(C(N)=O)=C1CCC2(CC1)OCCCCO2,-8.3%
14,CCc1nc2nc(C)c(NS(=O)(=O)c3ccc4c(c3)CCCC4)c(=O)n2[nH]1,8.4%
15,C=CCC(NC(=O)Cc1ccccc1)C(=O)NCCC (centres undefined),-3.3%
16,CC(=O)c1sc(N/N=C\c2ccc(C)cc2)nc1C,10.3%
17,CC(=O)c1c(C)n([O-])c2ccccc2[n+]1=O,0.9%
18,COc1ccc(/C=C2/SC(=O)N(CCCCCC(=O)Nc3ccccc3C(=O)O)C2=S)cc1,12.6%
19,COC(=O)c1ccc(S(=O)(=O)c2ccc(C(=O)OC)s2)s1,7.9%
20,Cc1nc(C(=O)N2CCCC(C(=O)c3ccc(Cl)cc3)C2)cs1 (centres undefined),0.3%

row,SMILES,inhibition
1,Clc1ccc(CSc2nnc3c(n2)[nH]c2ccccc23)cc1,12.9%
2,Cc1cccc(-c2nc(CS(=O)CC(=O)NC(C)CCc3ccccc3)c(C)o2)c1 (centres undefined),-5%
3,CCC(C)(C(=O)NC1CCCCC1)N(C)C(=O)c1ccc2c(c1)OCO2 (centres undefined),2.8%
4,CCn1c(C)c(C)c2cc(C(=O)N3CCN(c4cccc(C)c4C)CC3)ccc21,1.5%
5,Fc1ccc(Nc2nnns2)cc1,7.1%
6,CC1(C)S[C@@H]2[C@H](N=CN3CCCCCC3)C(=O)N2[C@H]1C(=O)O,-8.2%
7,CN(c1ccccc1)S(=O)(=O)c1ccc2[nH]c(=O)[nH]c2c1,6.6%
8,O=C(CCCN1C(=O)/C(=C\c2ccco2)SC1=S)Nc1cccc2ccccc12,47.9% (active)
9,C[C@H]1CN([C@@H](C)CO)C(=O)Cc2cc(NC(=O)Cc3ccccc3)ccc2O[C@H]1CN(C)S(=O)(=O)c1cccs1,-5.4%
10,O=C(Nc1cccc2ccccc12)c1onc2c1CCCC2,3%
11,CC(=O)Nc1ccc(NS(=O)(=O)c2ccc3c(c2)NC(=O)CC(=O)N3)cc1,1.9%
12,CCCC(=O)Nc1ccc(C(=O)NCCCn2ccnc2)cc1,-4.6%
13,Cc1ccc(N=C2NC(=O)/C(=C/C=C/c3ccco3)S2)cc1C,56% (active)
14,O=C(c1cc2ccccc2o1)N1CCN(S(=O)(=O)c2ccc(Cl)s2)CC1,-5.4%
15,C=CCSc1nc(N)cc(=O)[nH]1,4.4%
16,CCCCNc1ccc(C(=O)Nc2cccc(C)n2)cc1[N+](=O)[O-],15.5%
17,NC(=O)C1CCCN(CC(=O)N2CCN(c3ccccc3)CC2)C1 (centres undefined),15%
18,O=C(COC(=O)c1cnccn1)Nc1ccc(Cl)cc1C(F)(F)F,4.7%
19,Cn1c(SCC(=O)Nc2ccc(N3CCOCC3)cc2)nnc1C(F)(F)F,-6.7%
